Results as given in PubChem BioAssay AID2763 (National Center for Advancing Translational Sciences (NCATS), 2010).
Inconclusive results are not listed. A call without a number means that no potency is given here. Calls of active or inactive are those of the source. Calls come from the whole dose curve; as a rule, active = well fitted inhibition curve with a large enough effect; inconclusive = small, poorly fitted or top-dose-only effect, or effect the other way; inactive = no such curve, though single readings can be large or run the other way.

Assay: Concentration response confirmation VP16 counterscreen for inhibitors of ROR gamma transcriptional activity; note: nearly all actives have a fitted effect of over 70% in size
Details: Drosophila S2 Gal4-VP16 UAS-luciferase, luminescence, 20 h; series mostly up to 46.1 µM
Procedure, shortened: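 Drosophila Schneider cells stably carrying Gal4-VP16 under metallothionein promoter plus UAS-Photinus luciferase. Compound preincubated 1 hr, then 700 uM copper sulfate induction for 20 hr at ambient temperature; luminescence read.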
Potency is the fitted concentration of half-maximal effect.

Structure (SMILES) | Potency
CCC(C)NC(=O)CSc1nnc(-c2cc(-c3ccc(C)cc3)nc3ccccc23)n1N (stereo not given) | inactive
CCOc1cccc(-c2cc(-c3n[nH]c(=S)n3CC)c3ccccc3n2)c1 | inactive
Cc1oc(-c2ccccc2Cl)nc1CSCC(=O)O | 7.91 µM (active)
CN1CCN(C(=O)CCN2C(=O)/C(=C\c3ccccc3F)SC2=S)CC1 | inactive
Cc1ccccc1NC(=O)CCN1CCN(C)CC1 | inactive
Cn1c(=O)[nH]c(=O)c2c1nc(NCc1ccco1)n2Cc1ccccc1Cl | inactive
COc1ccc(C(CNC(=S)NCc2ccccc2)N2CCCC2)cc1 (stereo not given) | inactive
Cc1ccc(NC(=S)NCCN(C2CCCCC2)C2CCCC2)cc1C | 22.3 µM (active)
CCN(CC)c1ccc2cc(-c3nc4ccccc4[nH]3)c(=O)oc2c1 | 9.96 µM (active)
O=C(O)c1ccccc1SC1CC(=O)N(c2ccc3c(c2)OCO3)C1=O (stereo not given) | 19.9 µM (active)
CCOC(=O)c1oc2cccc(OCC(O)CNC(C)C)c2c1C (stereo not given) | inactive
Cc1ccc2nc(-c3ccc(NC(=O)COC(=O)c4ccc([N+](=O)[O-])o4)cc3)sc2c1 | 3.53 µM (active)
O=C(CN1CCCCCC1)Nc1ccc(S(=O)(=O)N2CCOCC2)cc1 | inactive
CNC(=O)NC(=O)CSc1nc2cc(C(=O)OC)ccc2c(=O)n1-c1ccccc1 | 25 µM (active)
O=C1NC2=C(C(=O)CCC2)C(c2ccccc2)N1 (stereo not given) | inactive
COc1cccc(Cn2c(NCc3ccco3)nc3c2c(=O)n(C)c(=O)n3C)c1 | 2.81 µM (active)
Cc1nc2c(-c3ccc(F)cc3)cnn2c(N)c1-c1ccccc1 | 0.281 µM (active)
CCC(C)[C@H](NC(=O)NCc1ccco1)C(=O)O (stereo not given in full) | inactive

Structure (SMILES) | Potency
O=C(CCCN1C(=O)/C(=C/c2ccccc2Cl)SC1=S)Nc1cccnc1 | 14.1 µM (active)
COC(=O)Cn1c(CN2CCc3ccccc3C2)nc2c1c(=O)n(C)c(=O)n2C | 6.28 µM (active)
Cc1cc(-c2ccccc2)nc(N2CCC(C(=O)NCc3ccccc3Cl)CC2)n1 | inactive
CN1CCN(CCC(=O)Nc2cccc(F)c2)CC1 | inactive
Cc1cc(C)nc(-n2nc(C)cc2NC(=O)c2ccc(F)cc2F)n1 | 2.81 µM (active)
COc1ccc(-c2c[n+]3c(n2-c2ccc(C)cc2)CCCCC3)cc1 | 3.53 µM (active)
COc1ccccc1CNC(=O)[C@@H](NC(=O)C1CCN(C(=O)[C@@H]2CCCN2C(=O)OC(C)(C)C)CC1)C(C)C | inactive
COC(=O)Cn1c(CN2CCN(c3ccc(F)cc3)CC2)nc2c1c(=O)n(C)c(=O)n2C | 3.15 µM (active)
CCOC(=O)[C@@H]1[C@H]2COc3ccc(Br)cc3[C@@H]2N2C(=O)N(c3ccccc3)C(=O)[C@@]12C | inactive
S=c1[nH]c(-c2ccc(Br)cc2)cn1CCc1ccccc1 | 14.1 µM (active)
Cc1cccc(-c2nc3cc(NC(=O)C4CCCO4)ccc3o2)c1 (stereo not given) | 2.5 µM (active)
O=C(NC(=S)Nc1nc(-c2ccc(Br)cc2)cs1)c1cccnc1 | inactive
c1ccc(Cn2c(-c3ccccc3)c[n+]3c2SCCC3)cc1 | inactive
CC(=O)c1cccc(N(CC(=O)Nc2ccccc2C(=O)N2CCCC2)S(C)(=O)=O)c1 | inactive
COc1ccc(OC)c(/C=C2\SC(=S)N(C(C(=O)O)c3ccccc3)C2=O)c1 (stereo not given) | inactive
COc1cccc(-c2cc(C(=O)N3CCc4ccccc4C3)[nH]n2)c1 | inactive
COc1ccc(C(=O)/C=C/c2ccc(OC)cc2OC)c(O)c1 | inactive
